Our source for the growth inhibition values is PubChem BioAssay (NCI).

This is part of a sample that, as a whole, favours compounds with a hit. Of some 79,000 tested, about 15% had one in any assay. Values without a mark were called inactive. The source made the active and inactive calls. Cut-off read from the data, not from the text of the source: active = growth inhibition above about 70%; inactive = the rest.

One experiment is described as follows: NCI Yeast Anticancer Drug Screen. Data for the sgs1 strain (AID 173).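 Note: 0% = growth of vehicle-only control cultures.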 The conditions noted are these: S. cerevisiae sgs1 mutant, at 1.2 µM, hits give high values. The gist of the method:
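Read-out: yeast growth inhibition relative to vehicle controls, following compound exposure of a strain with a defined DNA repair/cell cycle alteration.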
In the case of `O=C(/N=N/C(=O)Oc1ccccc1)Oc1ccccc1`, the growth inhibition was -78%.
Take `COc1cc([C@@H]2c3cc4c(cc3[C@@H](NC(=O)NO)[C@H]3COC(=O)[C@H]23)OCO4)cc(OC)c1O`: the growth inhibition was -1%.
Take `CCOC(=O)/C(=C/c1cccc(Cl)c1)N(CC)CC`: the growth inhibition is 26%.
Still for that read-out and setting: the figure for `CC(C)OC(=O)NNc1cccc(Cl)c1` is 2%; for `CCC(=O)C1=C(O)c2cc(OC)ccc2CC1C(=O)OC` (configuration not stated) it is -1%; for `O=S(=O)(NC1CCCC(c2ccccc2)C1)c1ccccc1` (configuration not stated) it is -4%.
On the same count and under the same terms, in the case of `COc1ccc2nc3cccc([N+](=O)[O-])c3c(NCCCCCC(=O)O)c2c1` it was 90% (active); in that of `CCO/C=C1\SC(=S)N(c2ccc(OCC)cc2)C1=O`, -35%.
The same measure, in the same setting: the figure for `COc1cc(OC)c(CSCC(NC(=O)OCC2c3ccccc3-c3ccccc32)C(=O)O)c(OC)c1` (configuration not stated) is 1%; for `COC(=O)c1ccccc1N=NNc1cccc(SC)c1` it is -6%.
As to `CC1=NN(C(=O)c2ccccc2O)C(=O)/C1=C/c1ccco1`, the growth inhibition is 7%.
Same read-out and setting: in the case of `COc1ccccc1NC(=O)c1ccc(Cl)cc1` it was 0%.
Same read-out and setting: the figure for `CC(C)=CCC/C(C)=C/CN1C(=O)C=CC1=O` is 20%; for `O=C1CSC(c2ccccc2)N1c1ccc(-c2ccc(-n3c(-c4ccccc4)nc4ccccc4c3=O)cc2)cc1` (configuration not stated) it is 1%; for `N#CC1OB(O)c2ccccc21` (configuration not stated) it is 1%.
As for `O=C(NCCNCCNC(=O)c1cc(-c2ccccc2)nc2ccccc12)c1cc(-c2ccccc2)nc2ccccc12`, the growth inhibition is -2%.
The same measure, in the same setting: in the case of `Brc1ccc(B2Nc3ccccc3N2)cc1` it was 0%.
`CCOP(=O)(OCC)/C(C#N)=C/c1cccc(Oc2ccccc2)c1`: the growth inhibition was 10%.

The experiment is the same for the next values; noted with them: S. cerevisiae sgs1 mutant, at 3.7 µM, hits give high values.
As for `CN(C)CC(CN(C)C)C(=O)/C=C/c1ccc(Cl)cc1Cl`, the growth inhibition is -2%.
On the same count and under the same terms, in the case of `c1ccc2c(c1)ccn2CCc1c[nH]c2ccccc12` it was -38%; in that of `CC(C)OC(=O)NNc1c(Cl)cc(Cl)cc1Cl`, -2%.
Same read-out and setting: in the case of `COc1ccc2nc3cccc([N+](=O)[O-])c3c(NCCNCCO)c2c1` it was 89% (active).
`COc1ccc2c(c1)CCCC(Br)C2=O` (configuration not stated): the growth inhibition is 43%.
Still for that read-out and setting: the figure for `CCC(OC(C)=O)C1CC(C(C)C)CCC1C` (configuration not stated) is 1%.
Same read-out and setting: the figure for `O=S(=O)(c1cccc(C(F)(F)F)c1)N1c2ccccc2-n2cccc2C1c1cccnc1` (configuration not stated) is -21%.
On the same count and under the same terms, the figure for `c1ccc(-c2cc(C3CO3)c3ccccc3n2)cc1` (configuration not stated) is 1%.
With `COc1ccc(/C=C2\SC(=S)N(/C=C3\C(=O)N(c4ccccc4)N=C3C)C2=O)cc1OC`, the growth inhibition was 15%.
Take `CC1=CC(=C(c2ccc(N)c(C)c2)c2ccc(N)c(C)c2)C=CC1=N`: the growth inhibition is 19%.
In the case of `CC1C(c2ccccc2)SC(=N)N1C` (configuration not stated), the growth inhibition was 0%.
Take `CC(/C=C/c1ccc([N+](=O)[O-])o1)=N/N1CC(CN2CCOCC2)OC1=O` (configuration not stated): the growth inhibition was 3%.
On to `C=CC(C)(C)N1C(=O)C(C(C)=O)=C(O)C1Cc1c[nH]c2ccccc12` (configuration not stated), for which the growth inhibition is 0%.
On to `O=C1c2cccc3cccc(c23)C(=O)N1CCNCCN1C(=O)c2cccc3cccc(c23)C1=O`, for which the growth inhibition is -2%.
Still for that read-out and setting: the figure for `Cc1ccc([N+](=O)[O-])c2c(NCCC[N+](C)(C)[O-])c3ccccc3nc12` is 6%; for `COC(=O)C(Cc1c[nH]c2ccccc12)N1CN(C)c2ccccc2C1=O` (configuration not stated) it is 2%; for `O=C(/N=N/C(=O)Oc1ccccc1)Oc1ccccc1` it is -80%.
On the same count and under the same terms, the figure for `COc1cc([C@@H]2c3cc4c(cc3[C@@H](NC(=O)NO)[C@H]3COC(=O)[C@H]23)OCO4)cc(OC)c1O` is 1%; for `CCOC(=O)/C(=C/c1cccc(Cl)c1)N(CC)CC` it is 30%.
Same read-out and setting: in the case of `CC(C)OC(=O)NNc1cccc(Cl)c1` it was 23%; in that of `CCC(=O)C1=C(O)c2cc(OC)ccc2CC1C(=O)OC` (configuration not stated), -1%; in that of `O=S(=O)(NC1CCCC(c2ccccc2)C1)c1ccccc1` (configuration not stated), 4%.
Turning to `COc1ccc2nc3cccc([N+](=O)[O-])c3c(NCCCCCC(=O)O)c2c1`, the growth inhibition was 93% (active).
On to `CCO/C=C1\SC(=S)N(c2ccc(OCC)cc2)C1=O`, for which the growth inhibition was -39%.
For the molecule `COc1cc(OC)c(CSCC(NC(=O)OCC2c3ccccc3-c3ccccc32)C(=O)O)c(OC)c1` (configuration not stated), the growth inhibition was 9%.
The same measure, in the same setting: in the case of `COC(=O)c1ccccc1N=NNc1cccc(SC)c1` it was -13%; in that of `CC1=NN(C(=O)c2ccccc2O)C(=O)/C1=C/c1ccco1`, 44%.
Turning to `COc1ccccc1NC(=O)c1ccc(Cl)cc1`, the growth inhibition is 1%.
On the same count and under the same terms, in the case of `CC(C)=CCC/C(C)=C/CN1C(=O)C=CC1=O` it was 48%; in that of `O=C1CSC(c2ccccc2)N1c1ccc(-c2ccc(-n3c(-c4ccccc4)nc4ccccc4c3=O)cc2)cc1` (configuration not stated), 1%.
Consider `N#CC1OB(O)c2ccccc21` (configuration not stated), for which the growth inhibition is 1%.
For the molecule `O=C(NCCNCCNC(=O)c1cc(-c2ccccc2)nc2ccccc12)c1cc(-c2ccccc2)nc2ccccc12`, the growth inhibition was 0%.
Consider `Brc1ccc(B2Nc3ccccc3N2)cc1`, for which the growth inhibition is 6%.
Consider `CCOP(=O)(OCC)/C(C#N)=C/c1cccc(Oc2ccccc2)c1`, for which the growth inhibition was 3%.
